Results on 28 compounds are retold here after PubChem BioAssay (NCATS).

Records with an inconclusive call do not appear. A call without a number means that no potency is given here. The source made the active and inactive calls. Calls come from the whole dose curve; as a rule, active = well fitted inhibition curve with a large enough effect; inconclusive = small, poorly fitted or top-dose-only effect; inactive = no such curve, though single readings can be large or run the other way.

Assay [1] relates to Zika virus NS2B-NS3 protease (unlinked complex). The assay can be described thus: Primary screen GU Rhodamine qHTS for Zika virus inhibitors: Unlinked NS2B-NS3 protease assay (AID 1347159). Note: nearly all actives have a fitted effect of over 60% in size. Put shortly: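 Buffer 10 mM Tris-HCl pH 8.0, 0.01% Tween 20. Unlinked protease 25 nM; compound preincubation 15 min, RT, protected from light. Substrate Rhod110, 1.5 microM; ~15% conversion in 15 min.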

The subject of assay [2] is Zika virus NS2B-NS3 protease (linked construct). Nature of the assay: Primary screen NINDS Rhodamine qHTS for Zika virus inhibitors (AID 1347160). Note: nearly all actives have a fitted effect of over 55% in size. Put shortly: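 Aprotinin served as in-plate control. Conditions: 25 nM linked NS2B-NS3, pH 8.0 Tris buffer, titrated compounds, 15 min preincubation and 15 min reaction with 1.5 microM Rhod110 substrate at room temperature.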
In general terms: qHTS replaces the single test concentration by a dilution series.

On to `C=C1CC23CC(=O)C4C(CO)(CO)CCCC4(C)C2CCC1C3` (centres undefined), for which the Potency entry in assay [1] and in assay [2] was “inactive” in each case. For the compound `CC(C)(O)C1CCC2(C)CCCC(C)(O)C2C1` (centres undefined), the Potency result in assay [1] and in assay [2] was “inactive” throughout. For the compound `C=C1C[C@H](O)[C@@H](O)[C@@]2(C)C1[C@@H](O)[C@H]1OC(=O)C3[C@@H](C)[C@@H](O)[C@H](O)C2[C@]31C` (some centres undefined), the Potency result in assay [1] and in assay [2] was “inactive” throughout. Turning to `Nc1ncnc2c1c(COc1cccc(Cl)c1)nn2C1CCOCC1`, the Potency result in assay [1] and in assay [2] was “inactive” throughout.

With `O=C(O[C@@H]1O[C@H](CO)[C@@H](O)[C@H](O)[C@H]1O)c1ccccc1`, the Potency result in assay [1] and in assay [2] was “inactive” each time. Regarding `C[C@@H]1O[C@@H](O[C@@H]2[C@@H](O)[C@H](O[C@H]3[C@H](O[C@H]4CC[C@@]5(C)C(CC[C@]6(C)C5CC=C5[C@@H]7CC(C)(C)CC[C@]7(C(=O)O[C@@H]7O[C@H](CO)[C@@H](O)[C@H](O)[C@H]7O)CC[C@]56C)C4(C)C)O[C@H](C(=O)O)[C@@H](O)[C@@H]3O)OC[C@H]2O)[C@H](O)[C@H](O)[C@H]1O` (some centres undefined), the Potency entry in assay [1] and in assay [2] was “inactive” each time. Take `CC(=O)O[C@@H]1[C@H](OC(C)=O)C[C@@]2(C)C(CC[C@@H](C)[C@]23Cc2c(O)cc4c(c2O3)CN([C@@H](CCC(=O)O)C(=O)O)C4=O)C1(C)C` (some centres undefined): the Potency result in assay [1] and in assay [2] was “inactive” throughout.

`OC[C@@]1(O)CO[C@@H](OC[C@H]2O[C@@H](Oc3ccccc3)[C@H](O)[C@@H](O)[C@@H]2O)[C@@H]1O`: the Potency result in assay [1] and in assay [2] was “inactive” in each case. `C[C@@H]1[C@H](O)[C@@H]2OC(=O)C3=C2[C@H](CCC3)[C@@]12C[C@@H](c1ccoc1)OC2=O`: the Potency entry in assay [1] and in assay [2] was “inactive” throughout. For `C/C=C/C=C/C=C/C(=O)N(C)C(C(=O)NC(C)C(=O)N1CCCC1C(N)=O)C(C)C` (centres undefined), the Potency result in assay [1] and in assay [2] was “inactive” each time. Take `COc1ccc(C(=O)NCc2cc(C(C)C)no2)cc1OC1CCN(C)CC1`: the Potency entry in assay [1] and in assay [2] was “inactive” each time. With `Oc1ccc(CC2NCCc3cc(O)c(O)cc32)cc1` (centres undefined), the Potency entry in assay [1] and in assay [2] was “inactive” each time. Turning to `COC(=O)[C@H](O)[C@H]1C(C)(C)[C@H](OC(C)=O)[C@@]2(O)C(=O)[C@]1(C)C1CC[C@]3(C)C(CC(=O)O[C@H]3c3ccoc3)[C@]13O[C@@H]32` (some centres undefined), the Potency result in assay [1] and in assay [2] was “inactive” each time.

On to `CC1C2=CC(=O)OC2(O)CC2C1C(OC(=O)c1ccccc1)C(OC(=O)c1ccccc1)C1(O)C2(C)CCC(O)C1(C)C(=O)O` (centres undefined), for which the Potency entry in assay [1] and in assay [2] was “inactive” throughout. `CC(=O)O[C@@H]1C[C@@H](C)[C@](O)(CCC2=CC(=O)OC2)[C@@]2(C)CCCC(C)(C)C12` (some centres undefined): the Potency entry in assay [1] and in assay [2] was “inactive” throughout. On to `O=C(O)Cc1cn([C@@H]2OC[C@@H](O[C@@H]3O[C@H](CO)[C@@H](O)[C@H](O)[C@H]3O)[C@H](O)[C@H]2O[C@@H]2O[C@H](CO)[C@@H](O)[C@H](O)[C@H]2O)c2ccccc12`, for which the Potency entry in assay [1] and in assay [2] was “inactive” each time.

For the compound `COC(=O)C1(O)C(OC(C)=O)CCC2C3(CC(c4ccoc4)OC3=O)C(C)=CCC21C(=O)OC` (centres undefined), the Potency entry in assay [1] and in assay [2] was “inactive” throughout. On to `Cc1cn2cc(CC(=O)N3CCC4(CC3)CN(Cc3ccc(-n5nccn5)cc3Cl)C4)nc2s1`, for which the Potency entry in assay [1] and in assay [2] was “inactive” in each case. As for `NC(=O)c1ccc(F)c2c1C[C@@H](N(C1CCC1)C1CCC1)CO2`, the Potency result in assay [1] and in assay [2] was “inactive” in each case. In the case of `C/C=C(/C)C(=O)O[C@H]1C[C@]2(C)O[C@@H]2[C@@H](OC(C)=O)[C@@]2(C)CC[C@@](O)(C(C)C)[C@H]12`, the Potency result in assay [1] and in assay [2] was “inactive” in each case. With `COC(=O)c1cc(OC)cc(OC)c1C(=O)c1c(OC)cc2c(c1O)C1CCC(O)C(C)(O2)O1` (centres undefined), the Potency entry in assay [1] and in assay [2] was “inactive” throughout. Regarding `NC(=O)C(O[C@@H]1O[C@H](CO[C@@H]2O[C@H](CO)[C@@H](O)[C@H](O)[C@H]2O)[C@@H](O)[C@H](O)[C@H]1O)c1ccccc1` (some centres undefined), the Potency entry in assay [1] and in assay [2] was “inactive” in each case. As for `CC1=C2C[C@@]3(C)C(CCC[C@@H]3C)C(O)C2(O)OC1=O` (some centres undefined), the Potency entry in assay [1] and in assay [2] was “inactive” each time. Consider `COc1cc(/C=C/C(=O)O)ccc1O[C@@H]1O[C@H](CO)[C@@H](O)[C@H](O)[C@H]1O[C@@H]1OC[C@](O)(CO)[C@H]1O`, for which the Potency result in assay [1] and in assay [2] was “inactive” throughout.

Take `CC(NC(=O)CC(=O)O)C(=O)Nc1ccccc1C(N)=O` (centres undefined): the Potency entry in assay [1] and in assay [2] was “inactive” in each case. For `CC(=O)OC[C@@]12C(=O)C[C@@H](C)[C@]3(C[C@@H](c4ccoc4)OC3=O)[C@H]1CC[C@H](OC(C)=O)[C@]21CO1`, the Potency entry in assay [2] was “inactive”. With `O=c1[nH]ccc2nc(-c3ccc(CN4CCC(c5nc(-c6ccccn6)n[nH]5)CC4)cc3)c(-c3ccccc3)cc12`, the Potency entry in assay [2] was “inactive”. In the case of `CCC(C)C1NC(=O)C2C(C)CCN2C(=O)C(CC(O)CO)OC(=O)CCNC(=O)C(C)N(C)C(=O)C(C(C)C)N(C)C1=O` (centres undefined), the Potency result in assay [1] and in assay [2] was “inactive” throughout.
